The source of these data is PubChem BioAssay (EPA / NIEHS).

Broadly, the AC50 is the concentration at which the activity in the assay is half-maximal.

Where “and” joins values, the source holds several entries; their conditions need not be identical. Equal values may be shown once. The source holds several records for some structures; these can differ, active in one and inactive in another. Calls of active or inactive are those of the source. Rule for the calls: active = hit-call score of the fitted dose curve at least 0.9, where 1 is the maximum; inactive = score below 0.9.

Read-out in one assay: growth arrest and DNA damage 45 (GADD45G), GADD45G (gene 10912)
Kind of assay: LTEA_HepaRG_GADD45G: Life Technologies and Expression Analysis (LTEA) Assay for growth arrest and DNA damage 45 (GADD45G) using HepaRG (AID 2283499). The following applies: mRNA level, 48 h; actives raise or lower the signal. The essentials: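 Human hepatic HepaRG line treated 48 h with chemicals (eight concentrations, half-log steps from 100 uM); transcript induction or repression of GADD45G scored by qRT-PCR versus DMSO vehicle.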
Regarding `Cc1nn(C)c(Oc2ccccc2)c1C=NOCc1ccc(C(=O)OC(C)(C)C)cc1`, the AC50 was 3.1 µM (active).
Same read-out and setting: the value for `CCCCOCCOCCOCc1cc2c(cc1CCC)OCO2` was 4.83 µM (active).
Turning to `S=C(S)NCCNC(=S)S.[Mn+2].[S-]C([S-])=NCCN=C([S-])[S-].[Zn+2]`, the AC50 was 3.67 µM (active) and 2.31 µM (active) and 3.97 µM (active).
For `CCOC(=O)C(C)Oc1ccc(Oc2nc3ccc(Cl)cc3o2)cc1` (stereo not drawn), the result was inactive.
The same measure, in the same setting: in the case of `CCOC(=O)COc1cc(-n2ncc(C(F)(F)F)c(C)c2=O)c(F)cc1Cl` it was “inactive”.
Still for that read-out and setting: in the case of `CSC(=O)c1cccc2nnsc12` it was “inactive”; in that of `O=C(O)c1ccccc1`, “inactive”; in that of `CCCCOC(=O)[C@@H](C)Oc1ccc(Oc2ccc(C(F)(F)F)cn2)cc1`, “inactive”.
For the compound `CCCOC(=O)c1ccc(C(=O)OCCC)nc1`, the outcome was inactive.
Consider `CC(=O)S[C@@H]1CC2=CC(=O)CC[C@]2(C)[C@H]2CC[C@@]3(C)[C@@H](CC[C@@]34CCC(=O)O4)[C@H]12`, for which the AC50 was 32.7 µM (active).
For the compound `CC(C)CCCCCCc1ccc(O)cc1`, the outcome was inactive.
Same read-out and setting: in the case of `CCC(C)OC(=O)N1CCCCC1CCO` (stereo not drawn) it was “inactive”; in that of `OB(O)O`, “inactive”; in that of `C[C@]12C[C@H](O)[C@H]3[C@@H](CCC4=CC(=O)CC[C@@]43C)[C@@H]1CC[C@@H]2C(=O)CO`, “inactive”.
On the same count and under the same terms, the value for `CC(C)(C)[C@@H](O)[C@@H](Cc1ccc(Cl)cc1)n1cncn1` was “inactive”.
Same read-out and setting: in the case of `CCCCCOC(=O)COc1cc(N2C(=O)C3=C(CCCC3)C2=O)c(F)cc1Cl` it was “inactive”; in that of `CC(C)(c1ccc(O)cc1)c1ccc(O)cc1`, “inactive”.
For `C=CCOC(Cn1ccnc1)c1ccc(Cl)cc1Cl` (stereo not drawn), the AC50 is 91.6 µM (active).
Turning to `c1ccc(Nc2ccccc2)cc1`, the compound was classed as inactive.
Still for that read-out and setting: the value for `O=C(Nc1ccc([N+](=O)[O-])cc1Cl)c1cc(Cl)ccc1O` was “inactive”; that for `CCN(Cc1c(F)cccc1Cl)c1c([N+](=O)[O-])cc(C(F)(F)F)cc1[N+](=O)[O-]` was “inactive”.
For the compound `C[C@]12CC[C@@H]3c4ccc(O)cc4C[C@@H](CCCCCCCCCS(=O)CCCC(F)(F)C(F)(F)F)[C@H]3[C@@H]1CC[C@@H]2O` (stereo partly drawn), the AC50 is 13 µM (active).
As to `C#CCOC(=O)[C@@H](C)Oc1ccc(Oc2ncc(Cl)cc2F)cc1`, the compound was classed as inactive.
Regarding `S=C([S-])NCCNC(=S)[S-].[Mn+2]`, the AC50 is 4.33 µM (active).
`CN(C)C(=O)Nc1ccc(Cl)c(Cl)c1`: the call was inactive.
On the same count and under the same terms, the value for `CCN(CC)C(=O)c1cccc(C)c1` was “inactive”.

Read-out in a further assay: Glutamate-cysteine ligase regulatory (GCLM), GCLM (gene 2730)
Kind of assay: LTEA_HepaRG_GCLM: Life Technologies and Expression Analysis (LTEA) Assay for Glutamate-cysteine ligase regulatory (GCLM) using HepaRG (AID 2283500). To be noted: mRNA level, 48 h; actives raise or lower the signal. The essentials:
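Differentiated HepaRG cells exposed 48 h in serum-free induction medium to eight half-log concentrations up to 100 uM (0.5% DMSO). GCLM mRNA by TaqMan qRT-PCR, normalized to ACTB, GAPDH and POLR2A; bidirectional fit versus DMSO.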
For the compound `Cc1nn(C)c(Oc2ccccc2)c1C=NOCc1ccc(C(=O)OC(C)(C)C)cc1`, the AC50 was 17.6 µM (active).
`CCCCOCCOCCOCc1cc2c(cc1CCC)OCO2`: the result was inactive.
For `S=C(S)NCCNC(=S)S.[Mn+2].[S-]C([S-])=NCCN=C([S-])[S-].[Zn+2]`, the AC50 was 25 µM (active) and the compound was classed as inactive.
In the case of `CCOC(=O)C(C)Oc1ccc(Oc2nc3ccc(Cl)cc3o2)cc1` (stereo not drawn), the call was inactive.
Same read-out and setting: the value for `CCOC(=O)COc1cc(-n2ncc(C(F)(F)F)c(C)c2=O)c(F)cc1Cl` was “inactive”.
As to `CSC(=O)c1cccc2nnsc12`, the compound was called inactive.
The same measure, in the same setting: the value for `O=C(O)c1ccccc1` was “inactive”.
On the same count and under the same terms, in the case of `CCCCOC(=O)[C@@H](C)Oc1ccc(Oc2ccc(C(F)(F)F)cn2)cc1` it was “inactive”.
In the case of `CCCOC(=O)c1ccc(C(=O)OCCC)nc1`, the compound was classed as inactive.
For the compound `CC(=O)S[C@@H]1CC2=CC(=O)CC[C@]2(C)[C@H]2CC[C@@]3(C)[C@@H](CC[C@@]34CCC(=O)O4)[C@H]12`, the outcome was inactive.
Turning to `CC(C)CCCCCCc1ccc(O)cc1`, the compound was classed as inactive.
On the same count and under the same terms, the value for `CCC(C)OC(=O)N1CCCCC1CCO` (stereo not drawn) was “inactive”.
For the compound `OB(O)O`, the result was inactive.
Still for that read-out and setting: the value for `C[C@]12C[C@H](O)[C@H]3[C@@H](CCC4=CC(=O)CC[C@@]43C)[C@@H]1CC[C@@H]2C(=O)CO` was “inactive”; that for `CC(C)(C)[C@@H](O)[C@@H](Cc1ccc(Cl)cc1)n1cncn1` was “inactive”.
On the same count and under the same terms, in the case of `CCCCCOC(=O)COc1cc(N2C(=O)C3=C(CCCC3)C2=O)c(F)cc1Cl` it was “inactive”; in that of `CC(C)(c1ccc(O)cc1)c1ccc(O)cc1`, “inactive”; in that of `C=CCOC(Cn1ccnc1)c1ccc(Cl)cc1Cl` (stereo not drawn), “inactive”.
Same read-out and setting: the value for `c1ccc(Nc2ccccc2)cc1` was “inactive”; that for `O=C(Nc1ccc([N+](=O)[O-])cc1Cl)c1cc(Cl)ccc1O` was “inactive”.
Consider `CCN(Cc1c(F)cccc1Cl)c1c([N+](=O)[O-])cc(C(F)(F)F)cc1[N+](=O)[O-]`, for which the AC50 is 50 µM (active).
The same measure, in the same setting: in the case of `C[C@]12CC[C@@H]3c4ccc(O)cc4C[C@@H](CCCCCCCCCS(=O)CCCC(F)(F)C(F)(F)F)[C@H]3[C@@H]1CC[C@@H]2O` (stereo partly drawn) it was 0.0464 µM (active).
As to `C#CCOC(=O)[C@@H](C)Oc1ccc(Oc2ncc(Cl)cc2F)cc1`, the call was inactive.
In the case of `S=C([S-])NCCNC(=S)[S-].[Mn+2]`, the AC50 was 8.92 µM (active).
Still for that read-out and setting: in the case of `CN(C)C(=O)Nc1ccc(Cl)c(Cl)c1` it was 50 µM (active).

Read-out in the next assay: Glutathione S-transferase M3 (GSTM3), GSTM3 (gene 2947)
Description: LTEA_HepaRG_GSTM3: Life Technologies and Expression Analysis (LTEA) Assay for Glutathione S-transferase M3 (GSTM3) using HepaRG (AID 2283501). The following applies: mRNA level, 48 h; actives raise or lower the signal. The essentials: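 Changes in GSTM3 expression, an oxidative-stress marker, were scored by bidirectional curve fitting against 0.5% DMSO vehicle. Human HepaRG cultures received chemicals for 48 h in duplicate, highest concentration 100 uM with half-log dilutions.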
As to `CCCCOCCOCCOCc1cc2c(cc1CCC)OCO2`, the compound was called inactive.
Same read-out and setting: in the case of `CCCCOC(=O)[C@@H](C)Oc1ccc(Oc2ccc(C(F)(F)F)cn2)cc1` it was “inactive”.
Same read-out and setting: in the case of `CCC(C)OC(=O)N1CCCCC1CCO` (stereo not drawn) it was “inactive”.
On the same count and under the same terms, in the case of `OB(O)O` it was “inactive”; in that of `CC(C)(C)[C@@H](O)[C@@H](Cc1ccc(Cl)cc1)n1cncn1`, “inactive”; in that of `CC(C)(c1ccc(O)cc1)c1ccc(O)cc1`, “inactive”.
Regarding `C=CCOC(Cn1ccnc1)c1ccc(Cl)cc1Cl` (stereo not drawn), the compound was classed as inactive.
On the same count and under the same terms, the value for `CCN(Cc1c(F)cccc1Cl)c1c([N+](=O)[O-])cc(C(F)(F)F)cc1[N+](=O)[O-]` was “inactive”.
For `C[C@]12CC[C@@H]3c4ccc(O)cc4C[C@@H](CCCCCCCCCS(=O)CCCC(F)(F)C(F)(F)F)[C@H]3[C@@H]1CC[C@@H]2O` (stereo partly drawn), the AC50 is 29.8 µM (active).
Regarding `C#CCOC(=O)[C@@H](C)Oc1ccc(Oc2ncc(Cl)cc2F)cc1`, the result was inactive.
`S=C([S-])NCCNC(=S)[S-].[Mn+2]`: the AC50 is 1.88 µM (active).
